SMN2 splice enh: qHTS Assay for Enhancers of SMN2 Splice Variant Expression | actives 2.8% (n = 210,000) | HEK293 SMN2-luciferase splicing reporter, luminescence, 30-36 h | Potency, µM (doses to about 46.1 µM), for inactives: at the top dose activity change, positive = activation, most hits filed as activators; also: % of control where 0% means no effect; nearly all actives have a fitted effect of over 55% in size
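qHTS luciferase splicing reporter: luminescence rises when SMN2 exon 7 is included in transfected HEK293 cells. Compound exposure lasted 30-36 h at 37C, with 4.5 mM final sodium butyrate as control, followed by a ONE-Glo read.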
NPC1 prom act: qHTS Assay for NPC1 Promoter Activators. Huh7 NPC1 promoter luciferase reporter, 24 h. AID 485313, 2010. actives 2.4% (n = 320,000). Potency, µM (doses to about 9.22 µM), for the others: at the top dose activation, hits mostly activators; also: % of control where 0% means no effect; nearly all actives have a fitted effect of over 60% in size
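Cells: Huh7 expressing luciferase under the NPC1 promoter, 1500/well. Seeded 2 h, compound added, incubated 24 h at 37 °C. Luciferase reagent, 10 min ambient, then luminescence.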
ELG1 genotoxic: qHTS screen for small molecules that induce genotoxicity in human embryonic kidney (HEK293T) cells expressing luciferase-tagged ELG1. HEK293T ELG1-luciferase reporter, luminescence, 16 h. Potency, µM (titrated, usually from 46 µM), without a hit: at the highest dose activity change, positive = activation, hits mostly activators. actives 1.3% (n = 330,000). AID 504466, 2011; also: % of control where 0% means no effect; nearly all actives have a fitted effect of over 60% in size
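16 hr compound incubation (37 °C, 5% CO2) of HEK293T cells carrying luciferase-tagged ELG1; luciferase then measured by ONE-Glo luminescence after 30 min at RT.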
Rab9 promoter act: qHTS Assay for Rab9 Promoter Activators; Huh7 Rab9 promoter-luciferase reporter, luminescence, 24 h; Potency, µM (series often up to 9.22 µM), without a hit: at the top dose activation, negative = inhibition, most hits filed as activators; actives 2.8% (n = 320,000); AID 485297, 2010; also: % of control where 0% means no effect; nearly all actives have a fitted effect of over 60% in size
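Luciferase signal after 10 min detection reagent at ambient indicates Rab9 promoter upregulation; stably transfected Huh7 cells were treated 24 h with compound in DMSO at 37 °C, 5% CO2.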
FLuc modulator: qHTS profiling assay for firefly luciferase inhibitor/activator using purifed enzyme and Km concentrations of substrates (counterscreen for miR-21 project); purified FLuc, Km substrates, luminescence inhibition; actives 6.9% (n = 360,000); Potency, µM (series often up to 57.5 µM), without a hit: top-dose activity change, negative = inhibition, hits mostly inhibitors; AID 588342, 2011;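 also: plate controls were vehicle for no effect and reference inhibitor for full effect; nearly all actives have a fitted effect of over 55% in size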
Target sequence (P08659 whole entry, looked up): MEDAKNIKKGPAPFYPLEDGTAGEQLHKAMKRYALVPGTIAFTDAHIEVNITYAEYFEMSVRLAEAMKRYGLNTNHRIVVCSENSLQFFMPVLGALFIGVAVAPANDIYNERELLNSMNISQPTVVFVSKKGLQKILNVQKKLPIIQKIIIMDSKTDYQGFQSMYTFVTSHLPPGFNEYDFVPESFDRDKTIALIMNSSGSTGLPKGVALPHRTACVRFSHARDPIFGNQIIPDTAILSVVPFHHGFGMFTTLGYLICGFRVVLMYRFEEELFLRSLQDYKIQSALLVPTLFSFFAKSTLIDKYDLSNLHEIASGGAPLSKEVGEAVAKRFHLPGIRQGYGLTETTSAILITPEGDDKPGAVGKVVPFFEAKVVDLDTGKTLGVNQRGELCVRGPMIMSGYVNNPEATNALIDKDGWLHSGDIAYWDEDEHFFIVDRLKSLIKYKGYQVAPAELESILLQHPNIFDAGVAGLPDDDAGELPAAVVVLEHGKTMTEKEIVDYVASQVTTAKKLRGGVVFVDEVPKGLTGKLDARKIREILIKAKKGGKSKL
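Biochemical qHTS of compounds, final roughly 60 µM downward over six points, against 10 nM purified firefly luciferase using Km concentrations of substrates (10 uM D-luciferin, 10 uM ATP) in Tris acetate pH 7.5 buffer; luminescence output.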
The depositor's hits bear a star. A selection: hits, their analogues and other compounds. The true share with any hit is near 7.5%. Calls follow the shape of the dose curve; as a rule, active = well fitted curve in the direction sought with a large enough effect; inconclusive = small, poorly fitted or top-dose-only effect, or another doubt; inactive = no such curve, though single readings can be large; an effect the other way counts as inactive or inconclusive. Potency is read from the fitted curve at half-maximal effect.

Results for COc1ccc(NC(=S)N2CCCC(c3nc4ccc(C)cc4[nH]3)C2)c(OC)c1 (centres undefined) ?
NPC1 prom act: -7.8%; ELG1 genotoxic: -1.7%; Rab9 promoter act: -7.7%; FLuc modulator: 13.5µM*

How did CC(=O)Nc1cccc(NC(=O)c2ccc(C(=O)Nc3cccc(NC(C)=O)c3)nc2)c1 do in these assays?
SMN2 splice enh: 15.9%; NPC1 prom act: 14.9%; ELG1 genotoxic: 11.2%; Rab9 promoter act: 17.3%; FLuc modulator: 3.79µM*

Results for c1ccc2[nH]c(NN=C3CCCCCC3)nc2c1 ?
SMN2 splice enh: 11.2µM*; NPC1 prom act: 9.9%; ELG1 genotoxic: inconclusive; Rab9 promoter act: 3.55µM*; FLuc modulator: 3.38µM*

Results for COc1ccc(CN2CCN(c3nc4ccccc4s3)CC2)cc1 ?
NPC1 prom act: 23.9%; ELG1 genotoxic: 6.3%; Rab9 promoter act: inconclusive; FLuc modulator: inconclusive

What do the screens show for `Cn1c(SCc2ccccc2F)nnc1-c1cnccn1`?
NPC1 prom act: inconclusive; ELG1 genotoxic: inconclusive; Rab9 promoter act: 3.16µM*; FLuc modulator: inconclusive

How did c1ccc(CNc2ncnc3nc[nH]c23)cc1 do in these assays?
SMN2 splice enh: -3.4%; NPC1 prom act: 1.2%; ELG1 genotoxic: -4.8%; Rab9 promoter act: 2.5%; FLuc modulator: -2.1%

What do the screens show for `CCN(C(=O)COC(=O)c1cccc(S(=O)(=O)NCc2ccccc2)c1)c1ccccc1`?
NPC1 prom act: -8.4%; ELG1 genotoxic: -4.4%; Rab9 promoter act: -3.0%; FLuc modulator: 6.8%

How did CN(C)C(=O)c1ccc(COc2ccccc2Br)o1 do in these assays?
SMN2 splice enh: 8.91µM*; NPC1 prom act: inconclusive; ELG1 genotoxic: 20.6µM*; Rab9 promoter act: inconclusive; FLuc modulator: 19µM*

How did CC(=O)N1c2ccc(S(=O)(=O)N(C)c3cc(C)ccc3C)cc2CC1C (centres undefined) do in these assays?
NPC1 prom act: -1.3%; ELG1 genotoxic: -4.0%; Rab9 promoter act: -1.8%; FLuc modulator: -0.7%

What do the screens show for `Cc1ccc2c(c1)C(=O)OC(C(=O)Nc1ccc(C(=O)O)cc1)C2` (centres undefined)?
SMN2 splice enh: -3.4%; FLuc modulator: 7.57µM*

How did COc1ccccc1/C=N/OC(=O)c1ccc(C)cc1 do in these assays?
NPC1 prom act: -6.6%; ELG1 genotoxic: 3.8%; Rab9 promoter act: -1.1%; FLuc modulator: 1.9µM*

Results for CC1=C(C)CC(C(=O)NCC(=O)c2ccccc2)C(C(=O)O)C1 (centres undefined) ?
SMN2 splice enh: 17.2%; NPC1 prom act: 3.8%; ELG1 genotoxic: 16.4µM*; Rab9 promoter act: 21.6%; FLuc modulator: 15.1µM*

What do the screens show for `CCc1ccc(C(=O)COC(=O)CNC(=O)C2CCCCC2)cc1`?
NPC1 prom act: -1.1%; ELG1 genotoxic: 3.2%; Rab9 promoter act: 24.9%; FLuc modulator: 0.849µM*

Results for CCOc1cc(-c2cc(-c3ccc(N)cc3)nc(N)c2C#N)ccc1O ?
SMN2 splice enh: 12.6µM*; NPC1 prom act: 1.1%; ELG1 genotoxic: -1.0%; Rab9 promoter act: 9.4%; FLuc modulator: -13.3%

How did CCCCOc1ccc(C(=O)Nc2ccc(-c3nc4ccccc4s3)cc2C)cc1 do in these assays?
SMN2 splice enh: -15.0%; FLuc modulator: -15.7%

What do the screens show for `CCOc1cc(/C=N\NC(=O)Cc2ccccc2)ccc1OCC(=O)Nc1ccc(C)c(C)c1`?
SMN2 splice enh: 5.7%; NPC1 prom act: -5.9%; ELG1 genotoxic: 12.1%; Rab9 promoter act: -9.5%; FLuc modulator: 2.4%

How did CC(=O)c1ccc(NC(=O)c2cn(C)c(=O)c3ccccc23)cc1 do in these assays?
SMN2 splice enh: 15.6%; FLuc modulator: -7.9%

How did CCCCc1ccc(NC(=O)CC(C)=O)cc1 do in these assays?
SMN2 splice enh: 7.6%; NPC1 prom act: -1.6%; ELG1 genotoxic: inconclusive; Rab9 promoter act: 17.7%; FLuc modulator: -19.5%

What do the screens show for `COc1cc(OC)c(-c2nc3ccccc3s2)cc1OC`?
NPC1 prom act: 9.9%; ELG1 genotoxic: -3.8%; Rab9 promoter act: 8.9%; FLuc modulator: 12µM*

What do the screens show for `COc1ccc(NC(=O)[C@@H](c2ccccc2)N2Cc3ccccc3C2=O)cc1OC`?
SMN2 splice enh: 21.6%; FLuc modulator: 4.3%

What do the screens show for `CCc1ccc2nc(N(CCN(C)C)C(=O)c3ccc4ncsc4c3)sc2c1`?
NPC1 prom act: 2.82µM*; ELG1 genotoxic: 3.66µM*; Rab9 promoter act: 1.78µM*; FLuc modulator: 13.5µM*

How did COc1ccc(NC(=O)c2cc3ccccc3o2)c(OC)c1 do in these assays?
FLuc modulator: 5.36µM*

How did CCC(CC)C(=O)Nc1ccc(Nc2ccccc2)cc1 do in these assays?
SMN2 splice enh: -1.1%; NPC1 prom act: 1.0%; ELG1 genotoxic: 0.5%; Rab9 promoter act: 9.8%; FLuc modulator: inconclusive

What do the screens show for `CCOc1ccc(N/C=C/C(=O)c2ccc(C)cc2)c([N+](=O)[O-])c1`?
SMN2 splice enh: inconclusive; NPC1 prom act: 1.41µM*; ELG1 genotoxic: inconclusive; Rab9 promoter act: inconclusive; FLuc modulator: 1.35µM*

How did Cc1ccc(OCCn2c(=O)n(C)c3ccccc32)cc1 do in these assays?
NPC1 prom act: 3.16µM*; ELG1 genotoxic: inconclusive; Rab9 promoter act: 2.82µM*; FLuc modulator: 10.7µM*

What do the screens show for `O=C(CCNC(=O)C1CCN(S(=O)(=O)c2ccc(F)cc2)CC1)NCc1ccncc1`?
NPC1 prom act: 1.1%; ELG1 genotoxic: 1.2%; Rab9 promoter act: -0.2%; FLuc modulator: -1.5%

How did O=c1/c(=C/c2ccc(O)c([N+](=O)[O-])c2)sc2nc3ccccc3n12 do in these assays?
SMN2 splice enh: -20.0%; NPC1 prom act: 26.1%; ELG1 genotoxic: 12.1%; Rab9 promoter act: 2.9%; FLuc modulator: 6.75µM*

What do the screens show for `Cc1cc(NC(=O)CN2C(=O)CSc3ccc(S(=O)(=O)N(C)C)cc32)ccc1Br`?
FLuc modulator: -19.9%

How did COc1cccc(NC(=O)CCNC(=O)Cn2ccc3ccccc3c2=O)c1 do in these assays?
SMN2 splice enh: 6.7%; NPC1 prom act: -1.7%; ELG1 genotoxic: 2.4%; Rab9 promoter act: 1.0%; FLuc modulator: -1.0%

Results for COc1cc(CNc2ccc(C)c(C)c2)cc(OC)c1OC ?
SMN2 splice enh: -1.7%; NPC1 prom act: -34.9%; ELG1 genotoxic: 17.3%; Rab9 promoter act: -11.7%; FLuc modulator: -13.8%

What do the screens show for `O=C(NCC1CCCO1)c1ccccc1-c1nc(-c2ccccc2)no1` (centres undefined)?
SMN2 splice enh: 25.0%; NPC1 prom act: -1.4%; ELG1 genotoxic: 5.4%; Rab9 promoter act: 5.2%; FLuc modulator: inconclusive

Screening results as filed in PubChem BioAssay.
